For orientation: inhibition means the drop in the measured response relative to a control, in per cent.

Consider 40 compounds from ChEMBL document CHEMBL3433997, “St. Jude Leishmania screening dataset” (2016).

SMILES strings stand for the structures.

The test deals with Solute carrier family 2, facilitated glucose transporter member 1 (Homo sapiens) (UniProt P11166). Kind of test: ST_JUDE_LEISH: Cytotoxicity at 2uM final concentration against transgenic Leishmania Mexicana promastigotes LmGLUT1 that are glucose transport deficient and complemented with the human glucose transporter GLUT1. Activity is measured by DNA content using SYBR green in vitro. It is filed as functional.
Sequence of Solute carrier family 2, facilitated glucose transporter member 1 (Homo sapiens) (P11166 whole entry): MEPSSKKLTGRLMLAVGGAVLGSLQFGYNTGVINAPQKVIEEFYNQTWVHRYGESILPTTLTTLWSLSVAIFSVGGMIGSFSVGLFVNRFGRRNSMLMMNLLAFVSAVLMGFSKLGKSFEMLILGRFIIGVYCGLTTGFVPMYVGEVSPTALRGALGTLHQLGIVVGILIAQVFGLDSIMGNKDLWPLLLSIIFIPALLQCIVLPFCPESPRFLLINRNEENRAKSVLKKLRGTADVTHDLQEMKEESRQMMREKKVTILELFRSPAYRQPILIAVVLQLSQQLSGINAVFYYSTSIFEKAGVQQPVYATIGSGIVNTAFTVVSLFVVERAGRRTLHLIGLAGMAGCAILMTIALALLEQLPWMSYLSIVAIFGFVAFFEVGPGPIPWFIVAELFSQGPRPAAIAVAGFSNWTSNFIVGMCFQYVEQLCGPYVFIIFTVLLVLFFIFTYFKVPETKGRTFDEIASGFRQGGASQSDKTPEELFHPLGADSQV
Consider `N=c1c2c(n(Cc3cccc(Cl)c3)c3c1CCC3)CCCC2`, for which the inhibition stood at 40.7%.
In the case of `COc1ccc(F)cc1-c1ccc(C(=O)N2CCCN(c3ccc(C(F)(F)F)cn3)CC2)cc1` it was 2.4%; in that of `CCCCCCCN1CCC(CCNc2ccnc3ccc(OC)cc23)CC1`, 0.51%; in that of `CN1CCCN(Cc2ccc(-c3cccc(NC(=O)c4cccc(F)c4)c3)cc2)CC1`, 12.9%.
As for `N#Cc1ccc(N2CCN(Cc3cccc(-c4cccc(-c5nc6cc(F)ccc6[nH]5)c4)c3)CC2)nc1`, the figure is 3.5%; as for `Cc1nc(NC(=N)N)nc2ccc(C(C)(C)C)cc12`, 0.73%.
As for `CCCC(=O)Nc1ccc(OCCCCN(CC(C)(C)C)c2ccc(C#N)c(C(F)(F)F)c2)cc1`, the figure is 1.48%; as for `Cc1ccc(NC(=O)Nc2ccc(S(=O)(=O)c3ccc(NC(=O)Nc4ccc(C)c(Cl)c4)cc3)cc2)cc1Cl`, 0.06%; as for `O=C(Nc1ccc2c(c1)CCN2C1CCN(Cc2cccc(C(F)(F)F)c2)C1)c1ccco1` (stereo not given), -2.78%.
As to `Cc1cnc(C[S+]([O-])c2nc3cc(C(F)(F)F)ccc3[nH]2)cc1OCc1ccccc1` (stereo not given), the inhibition was found to be 3.56%.
As for `O=C(Cc1ccc(Cl)cc1)Nc1cc(Cl)ccc1Cn1cnc(N2CCNCC2)cc1=O`, the figure is 3.22%; as for `Cc1cccc(C(=O)Nc2ccnc(N(C)CCCN(C)Cc3cccc(C#N)c3)c2)c1`, 5.76%; as for `Cc1cc(Nc2ncc(C#N)c(Nc3ccccc3C(N)=O)n2)ccc1N1CCN(C)CC1`, 79.2%.
As for `Cc1nc(-c2cccc(Nc3nccc(NCC(O)c4cccc(C(F)(F)F)c4)n3)c2)cs1` (stereo not given), the figure is 1.56%; as for `O=C(/C=C/c1ccc(Cl)cc1)NCCCCCN1CCCC(C(=O)Nc2ccc(Cl)cc2)C1` (stereo not given), 3.89%; as for `c1ccc(-c2n[nH]cc2Nc2ccnc3ccccc23)nc1`, 5.35%.
As for `CNCCNCc1cccc(-c2ccc(-c3nc4cccc(C)c4[nH]3)cc2)c1`, the figure is -1.62%; as for `CCCCCN1CCCC1CNS(=O)(=O)c1cccc(C(=O)Nc2cccc(C(F)(F)F)c2)c1` (stereo not given), 6.45%; as for `COc1cccc2cc(C(=O)N[C@@H](CC(C)C)C(=O)N[C@H](C=NN3CCOC3=O)CC(C)C)oc12`, 2.15%.
For `COc1ccc(Cl)cc1N1CCN(CCCNC(=O)c2ccc(-c3nc4cc(Cl)c(C)cc4[nH]3)c(F)c2)CC1`, the inhibition came out at 1.96%.
With `CC1(C)NC(N)=NC(=N)N1OCOc1cc(Cl)c(Cl)cc1Cl`, the inhibition is -2.15%.
As for `O=C(NC1CCC(N2CCC(c3ccccc3C(F)(F)F)CC2)CC1)c1cc2ccccc2[nH]1` (stereo not given), the figure is 8.86%; as for `COc1cc2c(cc1N1CC(C)NC(C)C1)N(C(=O)c1ccc(-c3ccc(-c4ncc[nH]4)cc3C)cc1)CC2` (stereo not given), 2.21%; as for `CC(C)C[C@@H](CNC[C@H](CC(C)C)NC(=O)OC(C)(C)C)NC(=O)OC(C)(C)C`, -0.36%.
In the case of `Cc1noc(C)c1-c1ccc2c(Nc3ccccc3C(C)(C)C)c(C(=O)NC3CCCC3)cnc2c1` it was 2.07%.
As for `N#CCOc1c(C2CCN(CCCCNC(=O)c3ccc(-c4ccc(C(F)(F)F)cc4)cc3)CC2)ccc2c1CCCC2`, the figure is 4.16%.
Turning to `COc1cc(Nc2nccc(N3CCC(NS(=O)(=O)c4ccc(NC(C)=O)cc4)CC3)n2)cc(OC)c1OC`, the inhibition is -1.13%.
In the case of `C=CCn1c(SCC(=O)Nc2cc(C)ccc2OC)nc2sc(C)cc2c1=O` it was 4.32%; in that of `CC(=O)Nc1ccc(OCCCCN(Cc2ccccc2OC(F)(F)F)c2ccc(C(F)(F)F)c(C#N)c2)c(Cl)c1`, 1.46%; in that of `O=C(NC1CCN(Cc2ccccc2)CC1)c1ccc(-c2nc3cc4ccccc4cc3[nH]2)s1`, 3.9%.
Take `CS(=O)(=O)c1ccc(CNCc2cccc(-c3cccc(-c4nc5cc(F)ccc5[nH]4)c3)c2)cc1`: the inhibition came out at 2.4%.
As for `N=C(N)Nc1nc(-c2cc(NC(=O)C(F)(F)F)cc([N+](=O)[O-])c2)cs1`, the figure is 0.23%; as for `C=CCOc1cccc2c1CCN(CCN1CCC(NC(=O)c3ccc(-c4ccc(Cl)cc4)cc3)CC1)C2`, 17.2%.
In the case of `CC(C)N1CCC(N(Cc2ccc(-c3ccc(C(F)(F)F)cc3)cc2)C(=O)Cn2c(SCc3cccc(F)c3F)cc(=O)c3ccccc32)CC1` it was -0.18%.
As for `COc1cc(Nc2nccc(N3CCC(NC(=O)Nc4ccc5c(c4)OCO5)C3)n2)cc(OC)c1OC` (stereo not given), the figure is 11.1%; as for `O=C1COC2(CN1C1CCN(Cc3ccc(O)c(Cl)c3)C1)c1ccccc1-c1ccccc12` (stereo not given), 9.11%; as for `COc1cccc(C(=O)NCCOc2ccccc2)c1Oc1ccccc1`, 5.14%.
For the compound `CC(C)Sc1nncc(-c2cnnc(SC(C)C)n2)n1`, the inhibition was -0.53%.
In the case of `COC(=O)c1cccc(CNCc2cccc(-c3cccc(-c4nc5cccc(C)c5[nH]4)c3)c2)c1` it was 9.22%; in that of `CN(C)CCn1c(=N)n(CC(O)c2ccc(Cl)c(Cl)c2)c2ccccc21` (stereo not given), 6.31%.
